High-throughput results: PubChem BioAssay, several laboratories
A selection: hits, their analogues and other compounds. The true share with any hit is near 4.1%.
PfHsp90 set2: reduces growth (ATP signal) of yeast expressing P. falciparum Hsp90; S. cerevisiae expressing PfHsp90, BacTiter-Glo ATP, 48 h; yeast lacking PDR1 and PDR3 efflux regulators; inhibition, % at 9.4 µM; 310,000 tested, 0.32% active; AID 504621;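 active = every replicate shows inhibition above about 80%, whatever the replicate mean, limit read from the data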;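 note: 0% = DMSO neutral controls and 100% = 20 µM radicicol positive controls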
tim23-1 inh: growth inhibitors of tim23-1 mutant yeast; S. cerevisiae tim23-1 growth, BacTiter-Glo luminescence, 24 h; inhibition, % at 20 µM; 330,000 tested, 1.3% active;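 active = growth inhibition of the mutant yeast at or above 50%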;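 note: temperature-sensitive mutant grown at 25 °C; plate controls were DMSO-treated mutant yeast for no effect and medium wells lacking yeast for full effect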
NALP1 inh: NALP1 inhibition | S. cerevisiae NALP1/ASC/caspase-1 growth, X-gal OD620, 72 h | inhibition, % at 10 µM | 280,000 tested, 0.61% active | AID 2071; in the data active = inhibition mostly above about 24%, no sharp cut-off; inactive = mostly below about 32%
TIM10 inh: TIM10 yeast growth inhibition; S. cerevisiae TIM10 strain growth, BacTiter-Glo luminescence, 24 h; inhibition, % at 10 µM; 330,000 tested, 1.4% active; AID 463195;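 active = inhibition of 40% or more at the single tested concentration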;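 note: wild-type TIM10 isogenic control strain grown at permissive 25 °C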
tim10-1 inh: tim10-1 yeast growth inhibition | S. cerevisiae tim10-1 ts strain growth, BacTiter-Glo, 24 h | inhibition, % at 20 µM | 330,000 tested, 2.2% active | AID 463190;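 active = inhibition of at least 40%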;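 note: mutant grown at 25 °C; 0% = DMSO wells with yeast and 100% = wells holding no yeast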
NLRP3 yeast inh: blocks the NALP3 inflammasome reconstituted in yeast; Yeast reconstituted NLRP3/ASC/caspase-1, beta-gal luminescence, 24 h; inhibition, % at 10 µM; 330,000 tested, 0.39% active;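 active = inhibition of 50% or more; inactive = inhibition below 50%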;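 note: plate controls were induced DMSO wells for no effect and uninduced yeast grown without galactose for full effect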
tim23-1 conf: confirmation of tim23-1 mutant yeast growth inhibitors; S. cerevisiae tim23-1 growth, BacTiter-Glo luminescence, 24 h; 4,400 tested, 83% active; AID 463218; shares compounds with tim23-1 inh; inhibition, % at 20 µM;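 active = inhibition above about 39% in either of two replicate wells at 20 µM, limit read from the data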;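 note: temperature-sensitive tim23-1 mutant grown at 25 °C; 0% = DMSO wells with yeast and 100% = medium wells without yeast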
* hit, by the source's call; nt = no result shown.

SMILES	PfHsp90 set2	tim23-1 inh	NALP1 inh	TIM10 inh	tim10-1 inh	NLRP3 yeast inh	tim23-1 conf
COc1cccc2sc3cc(NCc4ccc(C)o4)ccc3c(=O)c12	-6.1	67.7*	nt	22.0	-17.6	33.1	65.7*
Cc1ccc(C(=O)NC(C(=O)NC2CCCC2)c2ccccc2)cc1 (stereo not given)	19.2	8.1	1.1	-2.6	8.7	4.0	nt
Cc1cc(NC(=O)COc2ccccc2C)ccc1NC(=O)c1cccs1	21.0	54.4*	6.7	19.5	21.7	31.0	63.0*
CC(=O)N1CCN(S(=O)(=O)c2cccc(C(=O)OCc3cccc(F)c3)c2)CC1	-7.8	37.3	nt	21.5	31.7	4.0	nt
COC(=O)c1sccc1NC(=O)Nc1ccc(C)c(C)c1	54.5	59.7*	0.0	32.7	35.6	21.5	49.1*
CCc1ccc(C2NC(=O)c3ccccc3O2)cc1 (stereo not given)	-14.5	52.1*	1.8	10.1	9.0	36.8	28.9
COCCNc1cc(C)nc2cc(-c3ccc(C)cc3)nn12	31.9	27.9	12.9	12.1	24.8	20.4	nt
Cc1ccccc1CN1CCC(n2nccc2NC(=O)CCOc2ccccc2)CC1	2.0	6.2	-7.4	10.7	6.1	16.3	nt
c1cc2cc(-c3c(-c4ccc5c(c4)OCO5)noc3-c3ccsc3)ccc2[nH]1	3.3	19.9	5.0	13.3	28.9	7.2	nt
COc1ccccc1NC(=O)c1nc(S(=O)(=O)Cc2ccccc2)ncc1Cl	20.9	52.9*	16.0	36.2	28.0	14.4	48.0*
CCCN(CCC)c1nc2ccccc2nc1C(C#N)C(=O)OCCOC (stereo not given)	-20.0	25.2	nt	11.9	24.0	17.8	nt
CC12CCC(C(=O)N(CC(O)CN3CCN(Cc4ccccc4)CC3)C1=O)C2(C)C (stereo not given)	nt	1.5	34.1	7.6	-10.8	-1.1	nt
O=C(Nc1ccccc1)OC1CCC2CC1CCC2OC(=O)Nc1ccccc1 (stereo not given)	-1.3	53.0*	14.7	15.3	1.9	-9.2	38.5
CC(=O)COc1cccc2ccc(/C=C/c3ccc(Br)s3)nc12	4.7	54.8*	28.3	28.0	23.6	24.5	45.5*
COC(Cc1ccccc1N1CCCC1=O)OC	-4.2	14.6	11.4	4.2	17.8	15.3	nt
CC(C)c1cccc(C(C)C)c1NC(=O)CN1CCCC1	-6.2	-6.4	14.0	3.6	-30.6	16.4	nt
O=C(CCNS(=O)(=O)c1ccccc1)Nc1ccccc1	15.7	4.8	2.2	-7.0	-2.8	11.7	nt
Cc1ccc(-c2nn(-c3ccccc3)cc2C=C2C(=O)CC(C)(C)CC2=O)cc1	8.6	65.6*	2.4	37.0	30.9	38.3	51.0*
COc1ccc(N=C2S/C(=C\c3ccc(Cl)c([N+](=O)[O-])c3)C(=O)N2CCN(C)C)cc1	-15.4	60.4*	41.3	34.5	39.9	27.2	-26.6
CCOc1ccccc1N1CCN(C(=O)c2ccccc2)CC1	nt	17.2	13.5	9.1	26.2	3.9	nt
Cc1cccc2cc(C(c3nnnn3C(C)(C)C)N(Cc3ccco3)CC3CCCO3)c(=O)[nH]c12 (stereo not given)	nt	30.3	-0.9	31.3	22.3	2.3	nt
CCN(C(=O)CSc1nnnn1-c1ccc(Cl)cc1)C1CCS(=O)(=O)C1 (stereo not given)	-1.2	9.8	nt	2.2	-0.5	15.4	nt
Nn1c(SCC(=O)Nc2ccccc2Br)nnc1-c1ccco1	1.0	2.0	4.5	6.4	7.2	-6.6	nt
O=C1OC(c2ccccc2)=NC12CC2c1ccc(Cl)cc1 (stereo not given)	-11.6	56.3*	5.8	29.6	-4.8	24.7	-69.2
CN(CC(=O)Nc1ccccc1Br)C(=O)COc1cccc2c1OC(C)(C)C2	-6.3	11.1	nt	2.3	26.1	14.6	nt
CCOc1ccccc1N1C(=O)c2ccc(C(=O)Nc3cccnc3)cc2C1=O	-13.5	50.2*	22.7	12.6	5.6	12.8	21.1
CCN(CC)C(=O)[C@H]1C[C@H](CC(=O)NCCC2=CCCCC2)C(=O)N2CCc3c([nH]c4ccc(Cl)cc34)[C@]12C	59.5	58.4*	nt	-1.1	16.0	nt	32.7
CC(NC(=O)COC(=O)CCC(=O)c1ccc(F)cc1)c1ccccc1 (stereo not given)	4.5	12.6	nt	-1.5	2.6	20.0	nt
